Experimental data as given in PubChem BioAssay (Tox21).
Several values for one entry are separate records, joined by “and”; a condition that tells them apart may be missing. Equal values may be shown once. Records with an inconclusive call do not appear. Where a call stands in place of a potency, no number is given. Activity calls are given as the source filed them. Unless noted, the call rests on the fitted dose curve; in most records, active means well fitted curve in the direction sought with a large enough effect in the repeat runs; inconclusive means weak or mixed curves; inactive means no such curve, though single readings can be large; an effect the other way counts as inactive or inconclusive.

Tests used:
[1] = qHTS assay to identify small molecule antagonists of the estrogen receptor alpha (ER-alpha) signaling pathway using the BG1 cell line in the presence of 0.1 nM 17-beta-estradiol - cell viability counter screen (AID 1259241); further: nearly all actives have a fitted effect of over 40% in size
Procedure, shortened: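 VM7Luc4E2 cells (endogenous full-length ER-alpha, 4xERE-luciferase), cultured 5 days in charcoal-stripped serum, exposed to compounds with 0.1 nM 17beta-estradiol (final) for 22 hr at 37C. Viability read in same wells as live-cell protease fluorescence after 30 min.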

[2] = qHTS assay to identify small molecule antagonists of the androgen receptor (AR) signaling pathway using the MDA cell line in the presence of 0.5 nM R1881 - cell viability counter screen (AID 1259242); further: nearly all actives have a fitted effect of over 45% in size
Procedure, shortened: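 MDA-kb2 cells (human breast carcinoma, stably carrying MMTV-luciferase reporter) were exposed to compounds with 0.5 nM R1881 (final) for 16 hr at 37C, 0% CO2; viability then read as live-cell protease fluorescence (CellTiter-Fluor, 30 min) in the same wells.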

[3] = target: Estrogen receptor (Homo sapiens) (UniProt P03372); assay: qHTS assay to identify small molecule antagonists of the estrogen receptor alpha (ER-alpha) signaling pathway using the BG1 cell line in the presence of 0.1 nM 17-beta-estradiol (AID 1259244); further: nearly all actives have a fitted effect of over 50% in size
Procedure, shortened: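 VM7Luc4E2 cells (endogenous full-length ER-alpha, stable 4xERE-luciferase) were grown 5 days in phenol red-free medium with charcoal-stripped FBS, then exposed 22 h at 37C to compounds plus 0.1 nM (final) 17beta-estradiol; ONE-Glo luminescence read-out.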

[4] = qHTS assay to identify small molecule HDAC inhibitors - cell viability counter screen (AID 1259365); further: series mostly up to about 92 µM; nearly all actives have a fitted effect of over 50% in size
Procedure, shortened: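 Wild-type HCT-116 cells, 1,500/well, cultured overnight, then compound-treated 2 h at 37 C. Viability measured as ATP luminescence with CellTiter-Glo after 30 min at room temperature.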

[5] = qHTS assay to identify small molecule agonists of the sonic hedgehog signaling (Shh) pathway - cell viability counter screen (AID 1259366); further: nearly all actives have a fitted effect of over 50% in size
Procedure, shortened: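 NIH/3T3-derived Gli1-Luc reporter cells, 2,000 per well, received compound after 4 h and were treated about 23 h at 37C. Viability measured in the same wells by CellTiter-Fluor fluorescence after 1 h.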

[6] = qHTS assay to identify small molecule antagonists of the sonic hedgehog signaling (Shh) pathway - cell viability counter screen (AID 1259367); further: nearly all actives have a fitted effect of over 55% in size
Procedure, shortened: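 Using CellTiter-Fluor, viability of Gli1-Luc reporter 3T3 cells is read by fluorescence in the wells used for the Shh luciferase assay. Treatment lasts 23 hr with conditioned medium, then reagent 1 hr at 37C.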

[7] = qHTS assay to identify small molecule agonists of the sonic hedgehog signaling (Shh) pathway (AID 1259368; calls by dose curve; further: series mostly up to about 92 µM; nearly all actives have a fitted effect of over 15% in size)
Procedure, shortened: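 NIH/3T3-derived 3T3Gli1-Luc cells carrying a stably integrated Gli1 response element–firefly luciferase reporter were plated, left 4 hr at 37 C, then given compounds in DMSO for 24 hr. Luminescence was read 30 min after adding luciferase reagent.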

[8] = qHTS assay to identify small molecule antagonists of the sonic hedgehog signaling (Shh) pathway (AID 1259369; calls by dose curve; further: nearly all actives have a fitted effect of over 45% in size; further: potency means the concentration at half of the fitted maximal effect)
Procedure, shortened: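 NIH/3T3-derived 3T3Gli1-Luc cells with stably integrated Gli1-Luc reporter were preincubated 4hr at 37 C, then given compounds in DMSO plus Shh conditioned medium and incubated 24hr. Firefly luciferase luminescence read after 30min reagent at room temperature.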

[9] = qHTS assay to identify small molecule agonists of the androgen receptor (AR) signaling pathway in the presence of an antagonist - cell viability counter screen (AID 1259379); further: series mostly up to about 92 µM; nearly all actives have a fitted effect of over 25% in size
Procedure, shortened: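 MDA-kb2 human breast carcinoma cells (stable MMTV-luciferase, AR/GR responsive) were seeded 3,000 cells/well, pre-incubated 5 hr at 37C without CO2, then given 3.0uM nilutamide and compounds at 15 concentrations for 16 hr. Viability was read by CellTiter-Fluor fluorescence.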

[10] = qHTS assay to identify small molecule agonists or antagonists of the thyroid stimulating hormone receptor (TSHR) signaling pathway - wild type cell line counter screen (AID 1259384; calls by dose curve)
Procedure, shortened: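 Counter screen in untransfected Hek293: compounds (15-point titration, triplicate) plus phosphodiesterase inhibitor Ro20-1724 added after 18 h plating; 30 min RT. Intracellular cAMP via competitive d2/cryptate immunoassay, 1 h incubation.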

[11] = target: Thyrotropin receptor (Homo sapiens) (UniProt P16473); assay: qHTS assay to identify small molecule antagonists of the thyroid stimulating hormone receptor (TSHR) signaling pathway (AID 1259385; calls by dose curve; further: nearly all actives have a fitted effect of over 20% in size; further: potency means the concentration at half of the fitted maximal effect)
Procedure, shortened: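 Antagonist mode: compound-treated TSHR-expressing HEK293 cells were stimulated with 1.5 ng/mL TSH (final) in presence of Ro20-1724 for 30 min at RT. HTRF cAMP detection after 1 h; each compound tested at 15 concentrations, triplicate.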

[12] = target: Estrogen receptor beta (Homo sapiens) (UniProt Q92731); assay: qHTS assay to identify small molecule agonists of the estrogen receptor beta (ER-beta) signaling pathway (AID 1259377; active means well fitted activation curve with a large enough effect in the signal ratio in the repeat runs, not every such curve was filed as active; the % refers to the signal ratio)
Procedure, shortened: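 ER-beta-UAS-bla HEK293T cells in medium with 2% charcoal-stripped FBS were exposed to compounds for 16 h at 37C. Beta-lactamase reporter activity was read as fluorescence after 2 h with LiveBLAzer B/G FRET substrate at room temperature.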

[13] = target: Estrogen receptor beta (Homo sapiens) (UniProt Q92731); assay: qHTS assay to identify small molecule antagonists of the estrogen receptor beta (ER-beta) signaling pathway (AID 1259378; active means well fitted inhibition curve with a large enough effect in the signal ratio in the repeat runs, not every such curve was filed as active; the % refers to the signal ratio; further: potency means the concentration at half of the fitted maximal effect)
Procedure, shortened: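 Antagonist mode: compounds added to beta-lactamase reporter HEK293T ER-beta-UAS cells stimulated with E2 (1nM final), 16 hr at 37C. LiveBLAzer B/G FRET substrate, 2 hours room temperature, fluorescence read-out.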

[14] = qHTS assay to identify small molecule agonists of the estrogen receptor beta (ER-beta) signaling pathway - cell viability counter screen (AID 1259380); further: nearly all actives have a fitted effect of over 30% in size; further: potency means the concentration at half of the fitted maximal effect
Procedure, shortened: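 ER-beta-UAS-bla HEK293T cells in medium with 2% charcoal-stripped FBS were preincubated 6 hr at 37C, dosed with compound in DMSO for 16 hr, then after the bla read, CellTiter-Glo was added for 30 min at room temperature; luminescence recorded.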

[15] = qHTS assay to identify small molecule antagonists of the estrogen receptor beta (ER-beta) signaling pathway - cell viability counter screen (AID 1259382);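 further: HEK293T cells carrying ER-beta-UAS-bla reporter stimulated with estradiol; series mostly up to about 92 µM; nearly all actives have a fitted effect of over 55% in size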
Procedure, shortened: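 ER-beta-UAS-bla HEK293T cells (2,000/well, 2% charcoal-stripped FBS) were pre-incubated 6 hr at 37C, then given compound plus 1nM final 17-beta-estradiol for 16 hr. Viability was read in the same wells by CellTiter-Glo luminescence after 30 min at room temperature.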

[16] = qHTS assay to identify small molecule phospholipidosis (PLD) inducers (AID 1259344; active means well fitted curve in the direction sought with a large enough effect; an effect the other way counts as inactive or inconclusive)
Procedure, shortened: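 Fluorescent phospholipid staining (LipidTOX Red) measured by automated microscopy in fixed HepG2 cells after 24 h treatment; nuclei counterstained with Hoechst 33342; amiodarone as reference inducer.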

[17] = qHTS assay to identify small molecule HDAC inhibitors (AID 1259364); further: top concentration of the series differs between compounds; nearly all actives have a fitted effect of over 45% in size
Procedure, shortened: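 Wild-type HCT-116 cells were plated overnight, exposed to compounds for 2 h at 37 °C, then given HDAC-Glo class I/II luminogenic reagent for 30 min at room temperature before luminescence was read.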

[18] = target: Estrogen receptor (Homo sapiens) (UniProt P03372); assay: qHTS assay to identify small molecule agonists of the estrogen receptor alpha (ER-alpha) signaling pathway in the presence of an antagonist (AID 1259383; calls by dose curve; further: top concentration of the series differs between compounds; nearly all actives have a fitted effect of over 15% in size)
Procedure, shortened: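 VM7Luc4E2 cells (endogenous full-length ER-alpha, 4×ERE-luciferase) were precultured 5 days in phenol red-free medium with 10% charcoal-stripped FBS, given 10.0nM ICI-182,780 (final), then treated with compounds at 15 concentrations for 22hr at 37C; luminescence read with ONE-Glo.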

[19] = target: Androgen receptor (Homo sapiens) (UniProt P10275); assay: qHTS assay to identify small molecule agonists of the androgen receptor (AR) signaling pathway in the presence of an antagonist (AID 1259381; calls by dose curve; further: nearly all actives have a fitted effect of over 15% in size)
Procedure, shortened: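 MDA-kb2 human breast carcinoma cells carrying an MMTV-luciferase reporter (AR- and GR-responsive) were treated with compounds at 15 concentrations plus 3.0uM final nilutamide for 16hr at 37C without CO2; luminescence was read after ONE-Glo addition.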

Estrogen receptor beta (Homo sapiens), sequence (Q92731 whole entry, looked up): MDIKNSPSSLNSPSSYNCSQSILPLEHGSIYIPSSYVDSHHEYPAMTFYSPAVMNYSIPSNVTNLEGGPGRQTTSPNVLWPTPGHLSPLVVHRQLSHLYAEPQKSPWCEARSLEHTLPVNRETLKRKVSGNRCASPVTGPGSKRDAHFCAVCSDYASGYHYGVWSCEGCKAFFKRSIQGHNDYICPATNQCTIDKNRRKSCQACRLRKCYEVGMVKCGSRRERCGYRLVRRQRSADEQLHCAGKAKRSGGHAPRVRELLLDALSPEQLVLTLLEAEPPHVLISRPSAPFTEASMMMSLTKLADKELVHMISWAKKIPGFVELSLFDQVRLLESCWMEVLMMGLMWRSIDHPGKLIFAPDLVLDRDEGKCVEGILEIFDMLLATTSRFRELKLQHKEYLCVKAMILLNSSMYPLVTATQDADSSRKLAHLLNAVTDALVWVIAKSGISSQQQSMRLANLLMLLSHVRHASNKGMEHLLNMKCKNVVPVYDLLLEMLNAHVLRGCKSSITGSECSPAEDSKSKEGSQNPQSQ
Estrogen receptor (Homo sapiens), sequence (P03372 whole entry, looked up): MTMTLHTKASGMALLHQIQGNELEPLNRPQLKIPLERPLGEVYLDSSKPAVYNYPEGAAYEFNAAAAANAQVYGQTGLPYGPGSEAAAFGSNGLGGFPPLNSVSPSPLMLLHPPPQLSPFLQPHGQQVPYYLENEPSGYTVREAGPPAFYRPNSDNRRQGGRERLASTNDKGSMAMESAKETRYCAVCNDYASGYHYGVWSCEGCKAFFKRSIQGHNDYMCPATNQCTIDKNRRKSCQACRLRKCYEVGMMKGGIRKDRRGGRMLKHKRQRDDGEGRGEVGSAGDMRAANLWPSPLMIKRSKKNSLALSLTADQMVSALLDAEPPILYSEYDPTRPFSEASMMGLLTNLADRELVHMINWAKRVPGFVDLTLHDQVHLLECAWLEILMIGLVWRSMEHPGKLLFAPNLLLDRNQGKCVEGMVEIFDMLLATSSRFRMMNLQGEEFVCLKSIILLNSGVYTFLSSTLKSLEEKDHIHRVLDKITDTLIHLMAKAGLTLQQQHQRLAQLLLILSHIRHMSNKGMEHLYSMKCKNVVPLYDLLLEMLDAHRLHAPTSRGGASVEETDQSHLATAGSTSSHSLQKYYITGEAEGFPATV
Thyrotropin receptor (Homo sapiens), sequence (P16473 whole entry, looked up): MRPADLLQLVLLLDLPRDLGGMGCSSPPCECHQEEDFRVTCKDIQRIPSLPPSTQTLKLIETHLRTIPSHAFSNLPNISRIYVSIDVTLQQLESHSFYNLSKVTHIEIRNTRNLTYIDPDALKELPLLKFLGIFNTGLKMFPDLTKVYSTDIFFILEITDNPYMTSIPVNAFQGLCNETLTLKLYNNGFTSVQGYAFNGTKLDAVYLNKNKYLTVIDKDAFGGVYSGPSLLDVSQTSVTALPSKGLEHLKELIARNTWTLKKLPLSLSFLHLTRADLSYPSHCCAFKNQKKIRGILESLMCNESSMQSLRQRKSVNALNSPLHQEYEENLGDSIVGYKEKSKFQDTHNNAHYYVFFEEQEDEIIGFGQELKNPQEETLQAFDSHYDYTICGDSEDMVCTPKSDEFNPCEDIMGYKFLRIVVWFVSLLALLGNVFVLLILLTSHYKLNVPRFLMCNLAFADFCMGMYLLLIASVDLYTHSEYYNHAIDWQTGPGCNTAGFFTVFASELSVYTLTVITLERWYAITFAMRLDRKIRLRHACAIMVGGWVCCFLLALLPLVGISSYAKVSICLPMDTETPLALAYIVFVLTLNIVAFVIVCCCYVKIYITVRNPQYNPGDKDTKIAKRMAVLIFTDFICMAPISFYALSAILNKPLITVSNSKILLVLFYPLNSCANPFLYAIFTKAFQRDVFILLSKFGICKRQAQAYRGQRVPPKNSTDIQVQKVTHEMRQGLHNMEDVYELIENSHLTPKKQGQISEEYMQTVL
Androgen receptor (Homo sapiens), sequence (P10275 whole entry, looked up): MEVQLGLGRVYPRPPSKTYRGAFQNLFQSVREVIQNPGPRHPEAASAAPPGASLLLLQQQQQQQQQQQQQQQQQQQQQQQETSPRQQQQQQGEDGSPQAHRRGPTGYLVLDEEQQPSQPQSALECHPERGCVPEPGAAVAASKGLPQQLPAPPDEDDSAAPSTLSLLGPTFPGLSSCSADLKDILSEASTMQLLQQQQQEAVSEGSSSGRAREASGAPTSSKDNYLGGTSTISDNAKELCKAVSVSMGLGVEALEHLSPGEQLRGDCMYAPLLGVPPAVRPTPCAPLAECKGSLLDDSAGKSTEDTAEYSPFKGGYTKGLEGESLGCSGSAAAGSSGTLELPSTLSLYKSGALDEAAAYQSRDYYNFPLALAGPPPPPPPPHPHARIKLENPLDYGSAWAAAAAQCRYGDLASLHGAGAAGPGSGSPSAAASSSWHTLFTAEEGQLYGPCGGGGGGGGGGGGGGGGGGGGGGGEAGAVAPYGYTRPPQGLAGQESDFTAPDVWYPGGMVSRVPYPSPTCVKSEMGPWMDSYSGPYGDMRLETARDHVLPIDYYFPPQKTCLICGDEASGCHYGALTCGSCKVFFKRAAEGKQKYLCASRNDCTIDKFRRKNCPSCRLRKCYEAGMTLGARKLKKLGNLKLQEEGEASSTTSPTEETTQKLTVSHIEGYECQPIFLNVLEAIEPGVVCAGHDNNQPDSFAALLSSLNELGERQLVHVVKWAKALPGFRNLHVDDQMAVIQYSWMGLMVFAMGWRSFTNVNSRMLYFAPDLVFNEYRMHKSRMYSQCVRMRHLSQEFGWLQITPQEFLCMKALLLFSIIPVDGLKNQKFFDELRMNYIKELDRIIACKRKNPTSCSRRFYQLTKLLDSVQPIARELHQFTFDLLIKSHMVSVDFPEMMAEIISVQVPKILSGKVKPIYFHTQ

SMILES | Potency [1] | Potency [2] | Potency [3] | Potency [4] | Potency [5] | Potency [6] | Potency [7] | Potency [8] | Potency [9] | Potency [10] | Potency [11] | Potency [12] | Potency [13] | Potency [14] | Potency [15] | outcome [16] | Potency [17] | Potency [18] | Potency [19]
COP(=S)(OC)Oc1nc(Cl)c(Cl)cc1Cl | inactive | inactive | inactive | inactive | inactive | inactive | inactive | inactive | inactive | inactive | inactive | – | – | – | – | – | – | – | –
Nc1ccccc1-c1ccccc1 | inactive | inactive | inactive | inactive | – | inactive | inactive | inactive | inactive | inactive | inactive | inactive | inactive | 48.3 µM (active) | inactive | – | – | – | –
CNC(C)(C)Cc1ccccc1 | inactive | inactive | – | inactive | inactive | inactive | inactive | inactive | inactive | inactive | inactive | – | – | – | inactive | inactive | inactive | – | –
CC(C)c1c(CN(C)C(C)Cc2ccccc2)n(C)n(-c2ccccc2)c1=O (centres undefined) | inactive | inactive | – | inactive | inactive | inactive | inactive | inactive | inactive | inactive | – | inactive | 21.1 µM (active) | 6.68 µM (active) | inactive | inactive | inactive | inactive | –
CC(C)(C)c1ccc(OP(=O)(Oc2ccccc2)Oc2ccccc2)cc1 | inactive | inactive | inactive | inactive | inactive | inactive | inactive | – | inactive | – | – | inactive | – | – | – | – | inactive | inactive | –
O=[N+]([O-])c1ccc(CCl)cc1 | inactive | inactive | inactive | – | inactive | inactive | inactive | inactive | inactive | inactive | inactive | inactive | inactive | inactive | inactive | – | inactive | inactive | –
O=c1c2ccccc2c(=O)c2c1cc(Cl)c1[nH]c3c([nH]c12)c(Cl)cc1c(=O)c2ccccc2c(=O)c13 | inactive | inactive | inactive | inactive | inactive | inactive | inactive | – | inactive | inactive | inactive | – | – | inactive | inactive | – | inactive | inactive | –
CCCCN(CCCC)C(=S)[S-].CCCCN(CCCC)C(=S)[S-].[Ni+2] | inactive | inactive | inactive | inactive | inactive | inactive | inactive | – | inactive | – | – | – | – | inactive | inactive | – | inactive | – | –
COc1cnc(OC)n2nc(NS(=O)(=O)c3c(OCC(F)F)cccc3C(F)(F)F)nc12 | inactive | inactive | inactive | – | inactive | inactive | inactive | inactive | inactive | inactive | inactive | inactive | inactive | inactive | inactive | – | inactive | inactive | –
Oc1ccc(Cl)c(Cl)c1 | inactive | inactive | inactive | inactive | inactive | inactive | inactive | – | inactive | inactive | inactive | – | – | – | inactive | – | inactive | inactive | –
Clc1ccc(C(c2ccc(Cl)cc2)C(Cl)Cl)cc1 | inactive | inactive | inactive | inactive | inactive | inactive | inactive | 34.4 µM (active) | inactive | inactive | 62.1 µM (active) and 61.1 µM (active) | – | – | 54.5 µM (active) | – | – | inactive | inactive | –
CCC1(CC)C(=O)N=C(O)NC1=O | inactive | inactive | inactive | inactive | – | inactive | inactive | – | inactive | – | – | inactive | inactive | inactive | inactive | – | inactive | inactive | –
CN(C)CCc1c[nH]c2ccccc12 | inactive | inactive | – | inactive | inactive | – | inactive | inactive | inactive | inactive | inactive | – | – | inactive | inactive | inactive | inactive | – | –
CCOP(=S)(OCC)SC(CCl)N1C(=O)c2ccccc2C1=O (centres undefined) | inactive | inactive | – | inactive | inactive | inactive | inactive | – | inactive | inactive | – | inactive | 30.6 µM (active) | inactive | inactive | – | inactive | – | inactive
CNC(=O)Oc1cc(C)cc(C(C)C)c1 | inactive | inactive | – | inactive | inactive | inactive | inactive | inactive | inactive | – | – | inactive | inactive | – | inactive | – | inactive | inactive | –
COc1ccc2[nH]cc(CCN(C(C)C)C(C)C)c2c1 | inactive | inactive | – | inactive | inactive | inactive | inactive | inactive | inactive | inactive | inactive | – | inactive | – | – | inactive | – | – | –
